Measured values: the supplement of paper PMC9254222
In all, about 1,100 compounds were measured (“Wnt reporter firefly/Renilla luciferase ratio relative to plate median”: median about 1.1, highest 2% from about 1.6 on). The entries come from a sample that favours the highest values as a whole.

Tested on: HEK293T (UBE3A T485A transfected, BAR Wnt reporter)
Assay: Wnt reporter firefly/Renilla luciferase ratio relative to plate median (fold (linear ratio)); higher = more Wnt/beta-catenin reporter activation
Conditions: 24 h
Outline: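 Chemicals were robotically dosed at 0.01–100 uM for 24 h onto HEK293T cells, starting four hours after transfection with a BAR firefly luciferase Wnt reporter, TK-Renilla and an expression plasmid. The cells had been plated at 4500 cells/well in DMEM with 10% FBS at 37°C and 5% CO2. Following a Dual-Glo luciferase readout, the firefly/Renilla ratio served as the Wnt activity measure and raw Renilla as the cell health measure, both median-centred on each plate. Each value is the mean of four biological replicates.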

SMILES	Wnt reporter firefly/Renilla luciferase ratio (concentration: 0.01 uM)	Wnt reporter firefly/Renilla luciferase ratio (concentration: 0.1 uM)	Wnt reporter firefly/Renilla luciferase ratio (concentration: 1 uM)	Wnt reporter firefly/Renilla luciferase ratio (concentration: 10 uM)	Wnt reporter firefly/Renilla luciferase ratio (concentration: 100 uM)
N#Cc1c[nH]cc1-c1cccc2c1OC(F)(F)O2 [Fludioxonil]	0.759	0.842	0.847	1.04	0.858
CCCCC(O)(Cn1cncn1)c1ccc(Cl)cc1Cl (configuration not stated) [Hexaconazole]	0.917	0.897	1	0.919	0.397
CC(C)(C)CC(C)(C)c1ccc(O)cc1 [4-(1,1,3,3-Tetramethylbutyl)phenol]		1.03	0.968	1.15	0.935
N#CC(Br)Br [Dibromoacetonitrile]		1.15	1.01	1.17	1.19
Clc1ccccc1Cl [1,2-Dichlorobenzene]		0.904	1.01	0.88	1.62
Clc1nc(Cl)nc(Nc2ccccc2Cl)n1 [Anilazine]	0.958	0.926	1.15	1.18	1.07
O=C(O)C1C(C(=O)O)C2(Cl)C(Cl)=C(Cl)C1(Cl)C2(Cl)Cl (configuration not stated) [Chlorendic acid]		0.978	1.1	0.935	1.03
CC(C)=CC1C(C(=O)OCN2C(=O)C3=C(CCCC3)C2=O)C1(C)C (configuration not stated) [Tetramethrin]	0.717	0.76	0.941	0.819	0.824
CCCCCCCCn1sccc1=O [Octhilinone]		1.02	1.15	1.07	
C=CC(=O)NCNC(=O)C=C [N,N'-Methylenebisacrylamide]		0.951	0.999	1.03	1.21
COC(=O)c1c(C(F)F)nc(C(F)(F)F)c(C2=NCCS2)c1CC(C)C [Thiazopyr]	0.815	0.899	0.947	0.872	0.82
CCc1nn(C)c(C(=O)NCc2ccc(C(C)(C)C)cc2)c1Cl [Tebufenpyrad]	0.583	0.632	0.279	0.218	0.51
O=[N+]([O-])c1ccc(Oc2ccc(Cl)cc2Cl)cc1 [Nitrofen]		1.04	0.882	1.01	1.28
COc1cccc(NCC(F)Cn2c3ccc(Br)cc3c3cc(Br)ccc32)c1 (configuration not stated)	0.859	1.11	1.28	0.896	1.01
CCCC(=NOCC)C1=C(O)CC(CC(C)SCC)CC1=O (configuration not stated) [Sethoxydim]	1.27	1.07	1.15	1.2	0.758
O=[N+]([O-])c1ccc(Cl)cc1 [1-Chloro-4-nitrobenzene]		1.04	1.2	1.02	1.38
N#CSCSC#N [Methylene bis(thiocyanate)]	0.967	0.976	1.05	1.31	
CCOP(=O)(SC(C)CC)N1CCSC1=O (configuration not stated) [Fosthiazate]	0.839	0.761	0.922	1.5	0.772
ClC1=C(Cl)C2(Cl)C3C4OC4C(Cl)C3C1(Cl)C2(Cl)Cl (configuration not stated) [Heptachlor epoxide]		1.18	1.23	1.06	1.5
C=C(C)[C@H]1Cc2c(ccc3c2O[C@@H]2COc4cc(OC)c(OC)cc4[C@@H]2C3=O)O1 [Rotenone]	0.948	0.675	0.7	0.862	
CCOC(=O)COc1cc(-c2nn(C)c(OC(F)F)c2Cl)c(F)cc1Cl [Pyraflufen-ethyl]	1.13	1.63	1.05	1.09	1.13
COP(=O)(OC)O/C(C)=C/C(=O)N(C)C [Dicrotophos]	1.29	1.12	1.1	0.957	1.09

SMILES	Wnt reporter firefly/Renilla luciferase ratio (concentration: 0.01 uM)	Wnt reporter firefly/Renilla luciferase ratio (concentration: 0.1 uM)	Wnt reporter firefly/Renilla luciferase ratio (concentration: 1 uM)	Wnt reporter firefly/Renilla luciferase ratio (concentration: 10 uM)	Wnt reporter firefly/Renilla luciferase ratio (concentration: 100 uM)
CCC(C)c1cc([N+](=O)[O-])cc([N+](=O)[O-])c1O (configuration not stated) [Dinoseb]		0.797	0.806	0.929	
CN(C)C(=O)Cl [Dimethylcarbamoyl chloride]		0.982	1.32	1.35	1.31
ClC1(Cl)C2(Cl)C3(Cl)C4(Cl)C(Cl)(Cl)C5(Cl)C3(Cl)C1(Cl)C5(Cl)C24Cl (configuration not stated) [Mirex]		1.02	1.05	0.921	1.28
CN(C)C(=O)Nc1cccc(C(F)(F)F)c1 [Fluometuron]	1.3	1.43	1.1	0.996	1.04
COc1ccc(C)cc1N [2-Methoxy-5-methylaniline]		1.14	1.31	1.26	1.29
Nc1ccc([N+](=O)[O-])cc1 [4-Nitroaniline]		1.19	0.817	0.602	0.574
COc1cc(OC)nc(NC(=O)[N-]S(=O)(=O)c2ncccc2OCC(F)(F)F)n1.[Na+] [Trifloxysulfuron-sodium]	1.06	1.02	1.23	1.22	1.52
OC(c1ccc(Cl)cc1)(c1ccc(Cl)cc1)C(Cl)(Cl)Cl [Dicofol]	1.23	1.37	1.17	1.3	1.06
ClC1=C(Cl)[C@]2(Cl)[C@H]3[C@H]([C@@H]4C=C[C@H]3C4)[C@@]1(Cl)C2(Cl)Cl [Aldrin]		1.2	0.895	1.15	1.43
CCNc1nc(Cl)nc(NC(C)(C)C#N)n1 [Cyanazine]	0.787	0.905	0.962	0.88	1.15
CC(C)(C)C(O)/C(=C\c1ccc(Cl)cc1Cl)n1cncn1 (configuration not stated) [Diniconazole]	1.09	1.05	0.977	0.744	
Clc1cccc(Cl)c1Cl [1,2,3-Trichlorobenzene]		1.09	1.1	1.05	1.01
NC(=O)[O-].[NH4+] [Ammonium carbamate]		0.817	0.94	0.934	1.31
CCCN(CCC)N=O [N-Nitrosodipropylamine]		1.18	0.939	1.15	1.06
CCOP(=S)(OCC)Oc1nc(Cl)c(Cl)cc1Cl [Chlorpyrifos]		1.11	1.01	0.926	1.12
CCCCCCCCCc1ccc(O)cc1 [4-Nonylphenol, branched]		1.17	1.09	0.969	1.71
CCOP(=O)(OCC)Oc1nc(Cl)c(Cl)cc1Cl [Chlorpyrifos oxon]	0.967	0.876	1.02	0.861	0.591
CN(C)C(=S)[S-].[Na+] [Sodium dimethyldithiocarbamate]		1.22	0.816	0.751	0.926
CC(C)OC(=O)Nc1cccc(Cl)c1 [Chlorpropham]	1.45	1.78	1.23	1.47	0.823
Clc1ccc(C(c2ccccc2Cl)C(Cl)(Cl)Cl)cc1 (configuration not stated)		0.989	0.858	0.978	1.08
CCNc1nc(Cl)nc(NCC)n1 [Simazine]	1	1.19	1.01	1.06	1.52
Clc1cccc(C(Cl)(Cl)Cl)n1 [Nitrapyrin]	1.08	1.01	0.881	1.03	1.23

SMILES	Wnt reporter firefly/Renilla luciferase ratio (concentration: 0.01 uM)	Wnt reporter firefly/Renilla luciferase ratio (concentration: 0.1 uM)	Wnt reporter firefly/Renilla luciferase ratio (concentration: 1 uM)	Wnt reporter firefly/Renilla luciferase ratio (concentration: 10 uM)	Wnt reporter firefly/Renilla luciferase ratio (concentration: 100 uM)
CNC(=O)Oc1cccc2c1OC(C)(C)O2 [Bendiocarb]	1.3	1.17	1.01	0.983	1.38
CCOC(=O)C(C)OC(=O)c1cc(Oc2ccc(C(F)(F)F)cc2Cl)ccc1[N+](=O)[O-] (configuration not stated) [Lactofen]	1.04	1.3	1.14	1.16	0.261
COC(=O)C(C)Oc1ccc(Oc2ccc(Cl)cc2Cl)cc1 (configuration not stated) [Diclofop-methyl]	1.1	1.28	1.98	1.27	1.29
CN(C)C(=S)SSC(=S)N(C)C [Thiram]	1.62	1.39	1.06	1.24	
CCCCCCCCCc1ccc(O)cc1 [4-Nonylphenol]		0.995	0.971	1.16	0.953
c1ccc(OP(Oc2ccccc2)Oc2ccccc2)cc1 [Triphenyl phosphite]		0.971	1.06	1	1.26
CC1(C)C(C=C(Cl)Cl)C1C(=O)OC(C#N)c1cccc(Oc2ccccc2)c1 (stereo not drawn) [Cypermethrin]	1.02	1.14	1.06	0.991	0.601
COC(=CC(N)=O)C(C)C(C=Cc1csc(-c2csc(C(C)C=CC=CC(C)C)n2)n1)OC (configuration not stated) [Myxothiazol]	1.41	0.921	0.539	0.492	
C[n+]1ccc(-c2cc[n+](C)cc2)cc1 [Paraquat]	1.31	1.36	1.06	1.01	1.77
COP(=S)(OC)Oc1ccc([N+](=O)[O-])c(C)c1 [Fenitrothion]	1.53	2.01	1.26	1.43	0.976
CC(C)N(C(=O)COc1nnc(C(F)(F)F)s1)c1ccc(F)cc1 [Flufenacet]	0.973	0.746	0.898	0.605	0.254
N#Cc1c(Cl)c(Cl)c(Cl)c(C#N)c1Cl [Chlorothalonil]	0.876	0.784	1.16	0.725	
CCCCN(CCCC)N=O [N-Nitrosodibutylamine]		0.968	0.902	1.04	1.27
CS(=O)(=O)c1ccc(C(=O)C2C(=O)CCCC2=O)c([N+](=O)[O-])c1 [Mesotrione]	1.7	1.82	0.968	1.14	1.16
CCCCCCCCCCCCCN1CC(C)OC(C)C1 (stereo not drawn) [Tridemorph]		1.09	1.23	1.04	1.05
C=CCc1ccc2c(c1)OCO2 [Safrole]		1.26	1.37	0.895	1.23
COc1ccc(C(c2ccc(OC)cc2)C(Cl)(Cl)Cl)cc1 [Methoxychlor]	0.858	1.13	1.12	1.25	1.04
CCCN(CCC)c1c([N+](=O)[O-])cc(C(C)C)cc1[N+](=O)[O-] [Isopropalin]		1.07	1.04	1.11	1.31
O=P(OC(CCl)CCl)(OC(CCl)CCl)OC(CCl)CCl		1.19	0.764	1.31	0.44
O=C(O)C(F)(F)C(F)(F)C(F)(F)C(F)(F)C(F)(F)C(F)(F)F [Perfluoroheptanoic acid]		0.82	1.02	0.932	0.483
COP(=O)(OC)SCn1c(=O)oc2cc(Cl)cnc21 [Azamethiphos]	0.825	1.28	0.979	0.625	0.373
